Read-out in experiment [1]: Thyroid Hormone Responsive (THRSP), THRSP (gene 7069)
In words: LTEA_HepaRG_THRSP: Life Technologies and Expression Analysis (LTEA) Assay for Thyroid Hormone Responsive (THRSP) using HepaRG (AID 2283536; active = hit-call score of the fitted dose curve at least 0.9, where 1 is the maximum; inactive = score below 0.9). Conditions: mRNA level, 48 h; actives raise or lower the signal. The procedure, abridged:
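qRT-PCR read-out (Fluidigm TaqMan), housekeeping-normalized (ACTB/GAPDH/POLR2A). HepaRG, 48 h chemical exposure, 8-pt half-log series from 100 uM in 0.5% DMSO, duplicates. Bidirectional curve fit vs 0.5% DMSO baseline.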

Read-out in experiment [2]: Cellular tumor antigen p53 (Homo sapiens) (UniProt P04637)
In words: LTEA_HepaRG_TP53: Life Technologies and Expression Analysis (LTEA) Assay for Tumor Protein P53 (TP53) using HepaRG (AID 2283537; active = hit-call score of the fitted dose curve at least 0.9, where 1 is the maximum; inactive = score below 0.9). The conditions noted are these: mRNA level, 48 h; actives raise or lower the signal. In short, it runs like this: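 Read-out is TP53 transcript level by microfluidic qRT-PCR, normalised to three housekeeping genes and fitted bidirectionally against DMSO. Human HepaRG cells received compounds for 48 h, highest concentration 100 uM.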

Read-out in experiment [3]: UDP glucuronosyltransferase (UGT1A1), UGT1A1 (gene 54658)
In words: LTEA_HepaRG_UGT1A1: Life Technologies and Expression Analysis (LTEA) Assay for UDP glucuronosyltransferase (UGT1A1) using HepaRG (AID 2283538; active = hit-call score of the fitted dose curve at least 0.9, where 1 is the maximum; inactive = score below 0.9). Conditions: mRNA level, 48 h; actives raise or lower the signal. In short, it runs like this:
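UGT1A1 transcript level, measured by qRT-PCR with three housekeeping genes for normalization, after 48 h treatment of human HepaRG cells (0.5% DMSO, duplicates, up to 100 uM, half-log steps, 8 points). Curves fit both directions against DMSO baseline.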

Read-out in experiment [4]: X-box binding protein 1 (XBP1), XBP1 (gene 7494)
Description: LTEA_HepaRG_XBP1: Life Technologies and Expression Analysis (LTEA) Assay for X-box binding protein 1 (XBP1) using HepaRG (AID 2283540; active = hit-call score of the fitted dose curve at least 0.9, where 1 is the maximum; inactive = score below 0.9). The conditions noted are these: mRNA level, 48 h; actives raise or lower the signal. The procedure, abridged: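 Eight concentrations (half-log, highest 100 uM, 0.5% DMSO) tested in duplicate on HepaRG cells over 48 h in serum-free induction medium; qRT-PCR of XBP1 normalised to ACTB, GAPDH, POLR2A.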

A short description of experiment [5]: LTEA_HepaRG_LDH_cytotoxicity: Cytotoxicity Assessment in the Life Technologies and Expression Analysis (LTEA) Assay (AID 2283563).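 For AC50: LDH activity released into spent culture medium as a marker of cell death.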 In short, it runs like this:
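Spent-medium LDH after 48 h chemical exposure of HepaRG cells in serum-free induction medium; eight concentrations, half-log dilutions from 100 uM, duplicate wells, fitted upward relative to 0.5% DMSO.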

Experiment [6] in a line: TOX21_p53_BLA_p2_viability: Viability Assessment in the Tox21 HCT-116 p53 Agonism Beta-lactamase Assay, Phase 2 (AID 2283591).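 Note: compound exposure lasted 16 h at 37 °C; actives lower the ATP signal meaning cytotoxicity.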 The procedure, abridged: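 HCT116 p53-bla cells, 4000/well, dosed after 5 h plating (217-fold dilution of DMSO stocks) and incubated 16 h at 37C. Viability taken as cellular ATP by CellTiter-Glo luminescence after 30 min RT; signal loss marks cytotoxicity.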

Experiment [7] is described as follows: TOX21_p53_BLA_p3_viability: Viability Assessment in the Tox21 HCT-116 p53 Agonism Beta-lactamase Assay, Phase 3 (AID 2283593).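 Note: cells exposed to compound for 16 h before reading.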 In short, it runs like this:
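HCT116 cells, 4000/well, dosed 5 h after plating by pin transfer (217-fold dilution from DMSO stock) and incubated 16 h at 37C, 5% CO2. Viability read as ATP luminescence with CellTiter-Glo after 30 min at room temperature.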

In experiment [8] the target is Cellular tumor antigen p53 (Homo sapiens) (UniProt P04637). Description: TOX21_p53_BLA_p3_ratio: Tox21 HCT-116 p53 Agonism Beta-lactamase Assay, Ratio, Phase 3 (AID 2283596). In short, it runs like this: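 Cells were seeded at 4000/well, rested 5 h at 37C, then dosed with DMSO compound solutions (217-fold dilution) for 16 h. CCF4-AM substrate was loaded for 2 h at room temperature, and the 460/530 nm emission ratio was fitted for gain of signal versus DMSO.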

Experiment [9] is described as follows: TOX21_p53_BLA_p4_viability: Viability Assessment in the Tox21 HCT-116 p53 Agonism Beta-lactamase Assay, Phase 4 (AID 2283597).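 Note: hits lower the luminescence signal meaning cytotoxicity.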 In short, it runs like this:
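In this multiplexed secondary endpoint, HCT116 cells (4000 per well, compound at 5 h, 16 h treatment) received CellTiter-Glo after the beta-lactamase read. Luminescence after 30 min RT reflects ATP, and falling signal marks cytotoxicity.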

For experiment [10], the target named is Cellular tumor antigen p53 (Homo sapiens) (UniProt P04637). In words: TOX21_p53_BLA_p5_ratio: Tox21 HCT-116 p53 Agonism Beta-lactamase Assay, Ratio, Phase 5 (AID 2283599). The procedure, abridged: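 HCT-116 p53-bla cells (4000/well) plated 5 h, dosed with compound (217-fold DMSO dilution) for 16 h at 37 C; CCF4-AM substrate 2 h at room temperature. Activity is the 460/530 nm emission ratio (405 nm excitation), fitted in gain-of-signal direction versus DMSO.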

Experiment [11] is described as follows: TOX21_p53_BLA_p5_viability: Viability Assessment in the Tox21 HCT-116 p53 Agonism Beta-lactamase Assay, Phase 5 (AID 2283600). In short, it runs like this:
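Here cell health was gauged by ATP levels in wells holding 4000 cells, each treated 16 h with DMSO-delivered compounds at 217-fold dilution; reduced luminescence marked toxicity.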

Experiment [12] has as its target Cellular tumor antigen p53 (Homo sapiens) (UniProt P04637). In words: TOX21_p53_BLA_p4_ratio: Tox21 HCT-116 p53 Agonism Beta-lactamase Assay, Ratio, Phase 4 (AID 2283601). The procedure, abridged:
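HCT-116 p53 beta-lactamase reporter cells (4000/well) preincubated 5 h, then compound (217-fold dilution of DMSO stock) for 16 h at 37C. CCF4-AM substrate added 2 h at room temperature; 460/530 nm emission ratio fitted upward versus DMSO.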

Experiment [13] can be described thus: Tanguay_ZF_120hpf_MORT_legacy: (Legacy) Oregon State University Tanguay Lab 120 Hour Post-fertilization zebrafish Assay for Mortality (AID 2283633). The procedure, abridged:
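Single dechorionated Tropical 5D embryos were held with test chemical (0.64% DMSO final) from 6 to 120 hpf at 28C under foil. Deaths at 24 or 120 hpf were recorded as binary calls, analysed for increase over DMSO controls.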

Experiment [14] can be described thus: Tanguay_ZF_120hpf_YSE_legacy: (Legacy) Oregon State University Tanguay Lab 120 Hour Post-fertilization zebrafish Assay for Yolk Sac Edema (AID 2283634).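 For AC50: actives raise the incidence of yolk sac edema above the DMSO baseline.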 The procedure, abridged: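 Single dechorionated embryos were held in sealed plates at 28C with test chemical (0.64% DMSO final) from 6 hpf until 120 hpf. Edema of the yolk sac was then recorded as a binary endpoint; non-mortality endpoints were skipped for dead embryos.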

Experiment [15] in a line: Tanguay_ZF_120hpf_AXIS_legacy: (Legacy) Oregon State University Tanguay Lab 120 Hour Post-fertilization zebrafish Assay for Body Axis Malformation (AID 2283635).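 For AC50: potency for an increased fraction of larvae scored with body axis malformation.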 The procedure, abridged: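 Each dechorionated embryo was exposed alone from 6 hpf, with DMSO at 0.64% (vol/vol) and trimethyltin chloride 5 uM as positive control. Axis malformation was recorded at 120 hpf unless the embryo had died.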

Experiment [16] in a line: Tanguay_ZF_120hpf_EYE_legacy: (Legacy) Oregon State University Tanguay Lab 120 Hour Post-fertilization zebrafish Assay for Eye Malformation (AID 2283636).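 Note: binary presence or absence of eye malformation scored by brightfield in 120 hpf larvae.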 In short, it runs like this:
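5D wild-type embryos, pronase-dechorionated at 4 hpf; static exposure 6–120 hpf, 28C, dark; DMSO 0.64% final; 5uM trimethyltin chloride positive control. Binary eye-defect scoring at 120 hpf; dead embryos not scored.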

Experiment [17] in a line: Tanguay_ZF_120hpf_SNOU_legacy: (Legacy) Oregon State University Tanguay Lab 120 Hour Post-fertilization zebrafish Assay for Snout Malformation (AID 2283637). The procedure, abridged: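 Binary brightfield scoring of snout malformation at 120 hpf. Dechorionated 5D wild-type embryos, one per well, static exposure from 6 hpf at 28C, sealed and dark; final DMSO 0.64% (vol/vol), DMSO as baseline; 5uM trimethyltin chloride positive control.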

Read-out in experiment [18]: UDP glucuronosyltransferase (UGT1A6), UGT1A6 (gene 54578)
In words: LTEA_HepaRG_UGT1A6: Life Technologies and Expression Analysis (LTEA) Assay for UDP glucuronosyltransferase (UGT1A6) using HepaRG (AID 2283539; active = hit-call score of the fitted dose curve at least 0.9, where 1 is the maximum; inactive = score below 0.9). Conditions: mRNA level, 48 h; actives raise or lower the signal. In short, it runs like this:
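Measures mRNA change in HepaRG hepatic cells exposed 48 h to chemicals (eight-point, maximum 100 uM, 0.5% DMSO vehicle) in serum-free induction medium. Expression normalized to endogenous controls; DMSO served as negative control and baseline.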

Experiment [19] can be described thus: ATG_XTT_Cytotoxicity: Cytotoxicity Assessment in the Attagene TRANS-FACTORIAL HepG2 Assay (AID 2283584). In short, it runs like this: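 24 h chemical exposure of reporter-transfected HepG2; XTT signal loss vs DMSO indicates cytotoxicity.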
Experiment [20] deals with Cellular tumor antigen p53 (Homo sapiens) (UniProt P04637). In words: TOX21_p53_BLA_p2_ratio: Tox21 HCT-116 p53 Agonism Beta-lactamase Assay, Ratio, Phase 2 (AID 2283592). In short, it runs like this: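 DMSO-normalized, positive-direction endpoint derived from the 460 nm/530 nm FRET ratio in HCT116 p53 beta-lactamase reporter cells exposed 16 h at 37C and loaded with CCF4-AM for 2 h.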

Inconclusive results are not listed. Where a structure was tested more than once in an assay, its records may differ in their call. Activity calls are given as the source filed them. Rule for the calls, unless noted: active = hit-call score of the fitted dose curve at least 0.9, where 1 is the maximum; inconclusive = response in the unintended direction; inactive = score below 0.9.

Results on seven compounds are retold here after PubChem BioAssay (EPA / NIEHS).

Cellular tumor antigen p53 (Homo sapiens), sequence (P04637 whole entry, looked up): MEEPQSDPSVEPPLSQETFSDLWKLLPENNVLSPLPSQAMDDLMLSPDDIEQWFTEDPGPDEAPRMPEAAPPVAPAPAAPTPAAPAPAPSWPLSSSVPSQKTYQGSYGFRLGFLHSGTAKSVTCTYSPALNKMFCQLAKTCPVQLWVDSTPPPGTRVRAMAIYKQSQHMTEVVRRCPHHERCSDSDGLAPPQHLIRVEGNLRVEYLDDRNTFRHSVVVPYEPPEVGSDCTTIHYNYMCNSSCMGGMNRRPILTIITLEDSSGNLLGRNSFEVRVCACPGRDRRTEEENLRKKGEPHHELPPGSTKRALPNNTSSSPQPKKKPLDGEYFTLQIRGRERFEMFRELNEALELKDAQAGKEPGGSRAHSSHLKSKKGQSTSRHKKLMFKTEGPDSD

For the compound `Nc1ccccc1N`, the AC50 in experiment [1] is 50000 nM (active); in [2], 50000 nM (active); in [3], 85000 nM (active); in [4], 88200 nM (active); in experiment [5], 68600 nM (active); in experiment [8] it was 68500 nM (active). In addition, the AC50 in experiment [9] was 23000 nM (active); in [14], 46300 nM (active). Also, the compound was classed as inactive in experiment [6], in [7], in [8], in experiment [9], in experiment [10] and in experiment [11]. In addition, the outcome in experiment [12], in experiment [13], in experiment [15], in [16] and in experiment [17] was inactive.
Consider `Cc1cc(NC(=O)C(=O)O)cc(C)c1Oc1ccc(O)c2c1CCC2`, for which the result in experiment [1], in experiment [2], in experiment [3], in experiment [4], in [5] and in experiment [8] was inactive. The outcome in experiment [10], in [12], in [13] and in experiment [16] was inactive. Also, the AC50 is 67.8 nM (active) in experiment [14], 526 nM (active) in experiment [15] and 74.2 nM (active) in experiment [17].
For the compound `c1cc(-c2ccncc2)ccn1`, the outcome in experiment [2], in experiment [18], in experiment [4], in experiment [5], in experiment [19] and in experiment [6] was inactive. For the same compound, the compound was called inactive in experiment [7], in [8], in experiment [9], in experiment [10], in [11] and in [12]. In addition, the outcome in [13], in experiment [14], in experiment [16] and in experiment [17] was inactive. Also, the AC50 in experiment [3] was 50000 nM (active).
Take `Nc1nc(N)c2nc(CNc3ccc(C(=O)N[C@@H](CCC(=O)O)C(=O)O)cc3)cnc2n1`: the compound was called inactive in experiment [1], in experiment [2], in [3], in experiment [4], in experiment [19] and in experiment [6]. For the same compound, the outcome in experiment [8], in experiment [9], in experiment [10], in experiment [12], in experiment [13] and in experiment [14] was inactive. Moreover, the compound was classed as inactive in experiment [16] and in experiment [17]. Moreover, the AC50 in [6] was 11.8 nM (active); in experiment [7], 38.1 nM (active); in experiment [8], 68.8 nM (active); in experiment [9], 49.1 nM (active); in experiment [10] it was 158 nM (active); in experiment [11] it was 64.9 nM (active). The AC50 in experiment [12] is 58.2 nM (active).
Consider `O=[N+]([O-])C(CO)(CO)CO`, for which the outcome in experiment [1], in experiment [2], in experiment [3], in experiment [4], in experiment [5] and in experiment [6] was inactive. Further, the result in experiment [7], in experiment [9], in experiment [10], in [11], in experiment [12] and in experiment [13] was inactive. The compound was called inactive in experiment [14], in [15], in [16] and in [17].
For `COc1ccc(C)cc1N`, the compound was called inactive in [1], in [2], in experiment [3], in experiment [4], in experiment [5] and in experiment [19]. For the same compound, the outcome in experiment [8], in [9], in experiment [10], in [12], in [13] and in experiment [14] was inactive. Moreover, the outcome in [15] and in [17] was inactive.
As for `CC(C)c1ccc(C(=O)N=C(N)N)cc1S(C)(=O)=O`, the AC50 is 37200 nM (active) in [1], 457 nM (active) in experiment [2], 10200 nM (active) in experiment [3] and 288 nM (active) in [4]. Besides, the result in experiment [5], in experiment [20], in [7], in experiment [9], in experiment [10] and in experiment [11] was inactive. Also, the outcome in [12], in experiment [13], in experiment [14], in experiment [15], in [16] and in experiment [17] was inactive.
